From PubChem
A selection: hits, their analogues and other compounds. The true share with any hit is near 21%.
Cycloheximide cs: Cycloheximide Counterscreen for Small Molecule Inhibitors of Shiga Toxin | 300,000 tested, 12% active | cell reporter, cycloheximide protein synthesis inhibition counterscreen | AID 2314, 2010 | max response, %; in the data active = max response mostly above about 13%, no sharp cut-off; inactive = mostly below about 14%; also: read at 38.3 µM for the half of the compounds with a filed dose
Pf growth 96h: Primary qHTS for delayed death inhibitors of the malarial parasite plastid, 96 hour incubation | P. falciparum luciferase reporter growth, 96 h | Potency, µM (highest dose often 28.7 µM), actives largely listed as inhibitors | 320,000 tested, 6.9% active
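Infected RBCs, 2% Hct / 0.05% parasitemia final; luciferase-reporter P. falciparum; cpd 96 h, 37 C, 5% CO2; luciferase detection reagent; luminescence.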
Pf growth 48h: Primary qHTS for delayed death inhibitors of the malarial parasite plastid, 48 hour incubation | Potency, µM (top dose mostly 28.7 µM), usual class: inhibitors | P. falciparum luciferase growth in erythrocytes, 48 h | 310,000 tested, 5.9% active
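Compounds are pin-transferred into medium, infected erythrocytes (2% hematocrit, 0.1% parasitemia final) are added, and plates sit one parasite generation at 37 C in 5% CO2. Detection reagent is then added and luminescence measured.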
FBPA Giardia inh: qHTS Assay for Inhibitors of Fructose-1,6-bisphosphate Aldolase from Giardia Lamblia. purified Giardia FBPA. A8B2U2. Potency, µM (doses to about 59.6 µM), usual class: inhibitors. 290,000 tested, 0.71% active; also: nearly all actives have a fitted effect of over 55% in size
Target sequence (A8B2U2 whole entry, looked up): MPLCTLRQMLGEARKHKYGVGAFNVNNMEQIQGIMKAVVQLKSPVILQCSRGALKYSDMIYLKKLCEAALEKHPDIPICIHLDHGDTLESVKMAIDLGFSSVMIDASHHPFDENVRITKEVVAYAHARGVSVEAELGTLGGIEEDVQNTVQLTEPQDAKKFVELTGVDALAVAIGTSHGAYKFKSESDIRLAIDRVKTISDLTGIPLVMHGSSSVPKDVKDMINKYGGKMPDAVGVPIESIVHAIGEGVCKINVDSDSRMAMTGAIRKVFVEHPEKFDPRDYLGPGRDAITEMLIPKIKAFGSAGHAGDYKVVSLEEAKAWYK
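40 nM FBPA preincubated 10 min at RT with compound (up to 57.5 uM final), then substrate plus GAPDH/TPI/NAD/arsenate coupling and diaphorase/resazurin added. Fluorescence read after 20 min at RT, 525/598 nm.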
NS1 inh: qHTS Assay for Inhibitors of Influenza NS1 Protein Function | Potency, µM (highest dose often 46.1 µM) | 270,000 tested, 0.4% active | AID 2326, 2010; calls by dose curve; also: actives are rising curves; nearly all actives have a fitted effect of over 50% in size
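Read-out: OD600 growth recovery of NS1-expressing budding yeast. Cells grown overnight at 30C in -URA glucose medium, washed, resuspended and diluted 1:100 in 2% galactose assay medium, pH 6.0. Same strain lacking NS1 served as positive control.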
Shiga toxin inh: A qHTS for Small Molecule Inhibitors of Shiga Toxin; Vero cells, Shiga toxin protein synthesis inhibition reporter; inhibition, % at 38.7 µM; 290,000 tested, 9.2% active; AID 2315, 2010; in the data active = inhibition mostly above about 28%, no sharp cut-off; inactive = mostly below about 43%
Of the large screens only hits and unclear results are named; the others gave an inactive call; ! = a repeat was not active. Unless noted, calls follow the shape of the dose curve; as a rule, active = well fitted curve in the direction sought with a large enough effect; inconclusive = small, poorly fitted or top-dose-only effect, or another doubt; inactive = no such curve, though single readings can be large; an effect the other way counts as inactive or inconclusive.

COc1ccc(S(=O)(=O)N2CCOCC2)cc1NC(=O)COC(=O)C1CC1C (stereo unspecified)	Pf growth 48h inconclusive (no result: Cycloheximide cs, FBPA Giardia inh, NS1 inh, Shiga toxin inh)
O=C(CCS(=O)(=O)c1ccccc1)Nc1ncc([N+](=O)[O-])s1	Pf growth 48h inconclusive
COc1ccc(NC(=O)c2cc(-c3cc(C)c(C)cc3O)n[nH]2)c(OC)c1	Pf growth 96h inconclusive
COc1ccc(-c2nsc3c(SCc4ccccc4)ncnc23)cc1	Cycloheximide cs 20, Pf growth 96h 1.9µM, Shiga toxin inh active
C=CCN1c2ccccc2[C@]23C[C@@H](C(=O)OC)N(S(=O)(=O)c4ccc(C)cc4)C2=NC(C(=O)OC)=C(C(=O)OC)[C@H]13	none (no result: Cycloheximide cs, Pf growth 96h, Pf growth 48h, NS1 inh, Shiga toxin inh)
CC(C(=O)Nc1ccc(S(=O)(=O)N2CCCC2)cc1)N1CCc2ccccc2C1 (stereo unspecified)	Pf growth 96h inconclusive, Pf growth 48h 12µM (no result: Cycloheximide cs, FBPA Giardia inh, NS1 inh, Shiga toxin inh)
CC(=O)NC(=S)Nc1ccc2oc(=O)ccc2c1	none
Cn1nc(-c2ccc(Cl)cc2)nc2c(=O)n(C)c(=O)nc1-2	Pf growth 96h 0.93µM, Pf growth 48h inconclusive, Shiga toxin inh 22
OCC[n+]1ccc(/C=C/c2c[nH]c3ccccc23)cc1	Pf growth 96h inconclusive, Pf growth 48h 0.586µM, FBPA Giardia inh inconclusive
COc1cc(CN=C(C)c2c(O)n(C3CCCCC3)c(=O)[nH]c2=O)cc(OC)c1	Pf growth 48h inconclusive
COc1cc(OC)c(OC)cc1/C=N/NC(=O)c1cc(-c2cccn2C)n[nH]1	Pf growth 96h inconclusive, Pf growth 48h inconclusive
COc1cccc(/C=C/C(=O)O)c1C(C)C	none (no result: Cycloheximide cs, Pf growth 96h, Pf growth 48h, NS1 inh, Shiga toxin inh)
Cc1ccc(O)c(-c2cc(C(=O)NCc3ccncc3)[nH]n2)c1	Pf growth 96h 4.15µM, Pf growth 48h 2.94µM
CC1CCN(c2ccc(C(F)(F)F)cc2N)CC1	Cycloheximide cs 17 (no result: NS1 inh)
COC(=O)c1c(-c2cccc(C)c2)csc1NC(=O)C1CCCO1 (stereo unspecified)	Cycloheximide cs 27, Pf growth 48h 13µM
CSc1ccc(CN(C)CC(=O)NCCc2ccccc2)cc1	none
O=C(Cc1ccccc1)N1CCN(S(=O)(=O)c2cccc([N+](=O)[O-])c2)CC1	none
COc1ccc(CC(=O)NNS(=O)(=O)c2ccccc2[N+](=O)[O-])cc1	Pf growth 96h 4.7µM
CCCC(C)C(=O)Nc1ccc2c(c1)OCCO2 (stereo unspecified)	Cycloheximide cs 50, Shiga toxin inh 86
CCOC(=O)c1ccc(NC(=O)c2ccc(CN3CCOCC3)cc2)cc1	Pf growth 48h inconclusive
Cc1cc(-c2nc(C)c(C(=O)NN)s2)no1	none
COc1ccc(NC(=S)Nc2cccc3cnccc23)cc1	FBPA Giardia inh inconclusive
C=CCN=C1N[C@@H](c2ccccc2)C(C(=O)OC)=C(C)N1CCOC	Pf growth 96h 10.4µM!, FBPA Giardia inh inconclusive
Cc1cccc(C(=O)NCC(=O)N2CCCCCCC2)c1	none (no result: Cycloheximide cs, FBPA Giardia inh, NS1 inh, Shiga toxin inh)
Cc1cccc(NC(=O)CN2C(=O)N/C(=C/c3ccc(-c4cccc(C(=O)O)c4C)o3)C2=O)c1	Cycloheximide cs 27, Shiga toxin inh 45
CC(=O)c1ccc(NC(=O)c2noc(C(C)C)c2[N+](=O)[O-])cc1	Cycloheximide cs 41 (no result: NS1 inh)
Cc1cccc(NC(=O)c2n[nH]c([N+](=O)[O-])c2Br)c1C	Cycloheximide cs 21.5, Pf growth 96h inconclusive, Shiga toxin inh 67.3 (no result: NS1 inh)
COc1ccccc1NC(=O)NNC(=O)c1ccc2ccccc2c1O	NS1 inh inconclusive
Cc1ccc2nc(SC(C)C(=O)N3CCCCC3)[nH]c2c1 (stereo unspecified)	Cycloheximide cs 35 (no result: NS1 inh)
CC(C)(C)C(=O)CSc1ncnc2sc3c(c12)CCC3	Cycloheximide cs 43.9, Shiga toxin inh 67.4
COc1ccc2c(c1)[nH]c1c(=O)n(Cc3ccco3)cnc12	Cycloheximide cs 13.0
CCc1cc(C(=O)NCC(c2ccc(OC)cc2)N2CCOCC2)sc1C (stereo unspecified)	none (no result: Cycloheximide cs, FBPA Giardia inh, NS1 inh, Shiga toxin inh)
COc1ccc(N2CCN(C(=O)c3ccc(NS(=O)(=O)c4cccs4)cc3)CC2)cc1	Cycloheximide cs 27, Pf growth 96h inconclusive, Pf growth 48h inconclusive, Shiga toxin inh 63 (no result: NS1 inh)
Cc1nc2nc(CSc3ccc(Cl)cc3)cc(=O)n2[nH]1	none
